The values that follow come from PubChem BioAssay (NCATS).

Inconclusive results are not listed. A number with no mark means an inactive call. The source made the active and inactive calls. Calls come from the whole dose curve; as a rule, active = well fitted activation curve with a large enough effect; inconclusive = small, poorly fitted or top-dose-only effect; inactive = no such curve, though single readings can be large or run the other way.
Potency is the fitted concentration of half-maximal effect.

In the test the target is Cellular tumor antigen p53 (Homo sapiens) (UniProt P04637). Nature of the test: Primary qHTS for small molecule compounds that upregulate eGFP-tagged delta133p53alpha (in N-terminal) cells. (AID 2060322).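 For activation: cells pre-induced with doxycycline then dosed without doxycycline; series mostly up to about 56 µM; 0% = DMSO vehicle and 100% = reference activator.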 Note: nearly all actives have a fitted effect of over 75% in size. The conditions noted are these: NCI-H358 eGFP-delta133p53alpha fluorescence, 24 h; activation: active compounds read high. The procedure, abridged: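 NCI-H358 cells pre-induced 24 h with 10 ng/ml doxycycline for eGFP-delta133p53alpha, plated dox-free and exposed 24 h at 37C to titrated compounds. Fixed, Hoechst-stained; gated GFP peak intensity by laser scanning cytometry, normalized to DMSO (0%) and 57.5 uM 5-azacytidine (100%).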
Chain of Cellular tumor antigen p53 (Homo sapiens) (P04637 whole entry, looked up): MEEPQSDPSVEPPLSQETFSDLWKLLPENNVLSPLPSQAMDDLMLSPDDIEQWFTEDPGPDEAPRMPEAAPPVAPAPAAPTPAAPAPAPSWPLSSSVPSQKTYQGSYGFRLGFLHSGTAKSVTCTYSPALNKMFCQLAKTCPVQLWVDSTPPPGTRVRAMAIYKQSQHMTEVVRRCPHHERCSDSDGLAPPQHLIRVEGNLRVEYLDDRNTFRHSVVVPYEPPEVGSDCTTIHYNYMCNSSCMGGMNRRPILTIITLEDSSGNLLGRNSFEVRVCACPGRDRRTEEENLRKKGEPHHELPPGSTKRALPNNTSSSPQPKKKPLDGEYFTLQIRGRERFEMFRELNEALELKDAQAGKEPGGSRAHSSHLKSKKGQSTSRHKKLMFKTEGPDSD
A general note: Quantitative high-throughput screening tests each substance at several concentrations.
As to `CCN(CC)C(=O)/C(C#N)=C/c1cc(O)c(O)c([N+](=O)[O-])c1`, the activation was -3.95%.
Regarding `CCCCN(CCCC)CC(O)c1cc(Cl)cc2c1-c1ccc(Cl)cc1C2=Cc1ccc(Cl)cc1` (stereo not given), the activation is 12%.
Turning to `CC[C@H]1CN2CCc3cc(OC)c(OC)cc3[C@H]2C[C@@H]1C[C@@H]1NCCc2cc(OC)c(OC)cc21`, the Potency is 1.37 µM (active).
Regarding `COC(=O)/C=C(/C)N`, the activation is 8.47%.
Same read-out and setting: as for `O=C(OCCN1CCOCC1)c1cccnc1Nc1cccc(C(F)(F)F)c1`, the figure is -7.34%.
On the same count and under the same terms, as for `Cc1c(C(C)C)c(=O)n(-c2ccccc2)n1C`, the figure is -13.4%; as for `CCCCNC(=O)NS(=O)(=O)c1ccc(N)cc1`, -14.2%.
Take `CCCCCCCCNC(C)C(O)c1ccc(SC(C)C)cc1` (stereo not given): the Potency was 21.9 µM (active).
Turning to `Cn1c(=O)c2[nH]c(Br)nc2n(C)c1=O`, the activation is -3.95%.
As to `CCc1cnn2c(NCc3ccc[n+]([O-])c3)cc(N3CCCC[C@@H]3CCO)nc12`, the Potency is 0.0685 µM (active).
In the case of `CC[N+](C)(CC)CCOC(=O)C(O)(c1ccccc1)C1CCCCC1` (stereo not given), the activation was -16.7%.
Same read-out and setting: the value for `Nc1ncnc(Nc2ccccc2)n1` was -16.7%; that for `CCOC(=O)c1ccc(N)cc1` was 8.37%; that for `Nc1ccc(S(=O)(=O)Nc2ccccc2)cc1` was -15.9%.
On to `CCCc1ncc(C(=O)O)s1`, for which the activation is -8.37%.
Same read-out and setting: the value for `CCOC(=O)[C@H](CCc1ccccc1)N[C@@H](C)C(=O)N1CCCC1C(=O)O` (stereo not given in full) was -2.61%.
Same read-out and setting: the value for `CC(NN)c1ccccc1` (stereo not given) was 6.69%; that for `Cc1ccc2nc(NC(=O)CSc3nc4c(c(=O)n3C)SC(C)C4)sc2c1` (stereo not given) was 21.2%.
Same read-out and setting: as for `Cc1c(-c2ccccc2)oc2c(C(=O)OCCN3CCCCC3)cccc2c1=O`, the figure is -16.7%.
As for `Cn1c(=O)c2c(ncn2CC(=O)O)n(C)c1=O`, the activation was 1.69%.
In the case of `CCc1ccc(C=C2SC(=S)NC2=O)cc1`, the activation is 32.5%.
Take `CCOC(=O)c1c(N)sc2c1CCN(Cc1ccccc1)C2`: the Potency is 15.5 µM (active).
As for `COC(=O)C1=CO[C@@H](O)[C@@H]2C(CO)=CC[C@@H]12`, the activation was 4.38%.
Still for that read-out and setting: the value for `Nc1ccc([N+](=O)[O-])c(C(F)(F)F)c1` was -10.7%; that for `Cc1cc(=O)oc2cc(O[C@@H]3SC[C@@H](O)[C@H](O)[C@H]3O)ccc12` was 23.2%; that for `Cc1cc(C)c2nc(-c3ccccn3)cc(C(=O)Nc3ccc(S(=O)(=O)Nc4onc(C)c4C)cc3)c2c1` was 8.11%.
Still for that read-out and setting: as for `CCNC(=O)Nc1ccc(-c2nc3c(c(N4CCOC[C@H]4C)n2)CCN(C2COC2)C3)cc1`, the figure is 5.73%.
Same read-out and setting: as for `COc1ccnc2c1CCCCC2S(=O)c1nc2ccccc2[nH]1` (stereo not given), the figure is 11.9%.
For `CCOC(=O)NNc1ccc(N(CC)CC(C)O)nn1` (stereo not given), the activation is 15.1%.
Same read-out and setting: as for `Nc1c2ccccc2nc2ccccc12`, the figure is -7.34%.
Still for that read-out and setting: as for `O=S(=O)(N=Cc1c(O)ccc2ccccc12)c1cccs1`, the figure is 11.3%.
For the molecule `COC(=O)c1ccc(NC(C)=O)cc1OC`, the activation was -12.6%.
On the same count and under the same terms, the value for `Nc1ccc(C(=O)Nc2ccccc2N)cc1` was -7.53%.
Same read-out and setting: the value for `CSc1nc2cc(Oc3cccc(Cl)c3Cl)c(Cl)cc2[nH]1` was -40.2%.
Same read-out and setting: the value for `C[C@]12C=CC(=O)N[C@@H]1CC[C@H]1[C@H]3CC[C@@H](C(=O)Nc4cc(C(F)(F)F)ccc4C(F)(F)F)[C@@]3(C)CC[C@@H]12` was 9.28%; that for `CCCCC/C=C\C/C=C\CCCCCCCC(=O)NC(C)c1ccccc1` (stereo not given) was 0%; that for `Cc1cc(CCCOc2c(C)cc(-c3noc(C(F)(F)F)n3)cc2C)on1` was 19.8%.
Regarding `Cc1ccc2ccc(Cl)cc2n1`, the activation is -5.08%.
In the case of `CC(=O)OC[C@H]1O[C@@H](n2cnc(N)nc2=O)[C@H](OC(C)=O)[C@@H]1OC(C)=O`, the activation is -22.3%.
Take `CCn1cc(-c2cccc(C(F)(F)F)c2)c2sc(C(N)=NC3CCS(=O)(=O)CC3)cc2c1=O`: the activation is 12.3%.
